The whole screen tested about 16,000 compounds, of which about 250 (1.6%) were called active.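 How the source made its calls: active means inhibition above the average over every tested compound plus 3 SD (cut at about 40% in these data); inactive means the rest.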 Many of the other results were omitted from the sample, so actives are more common in it than they were.
tested on: Hepatitis C virus NS3 helicase; experiment: compounds blocking NS3h DNA binding – biochemical, fluorescence polarization, ChemBridge library, primary screen (AID 687043); conditions: NS3h Cy5-dT15 DNA binding, at 100 µM, hits give high values

| Compound | inhibition |
| --- | --- |
| CC(=O)C1=C(C)NC(C)=C(C(C)=O)C1c1cn(-c2ccccc2)nc1-c1cccs1 | 15.6% (inactive) |
| CCOC(=O)c1ccc(NC(=O)c2ccccc2OC)cc1 | 17.7% (inactive) |
| COc1ccc(Cl)cc1NC(=O)Cn1nc([N+](=O)[O-])cc1C | 11.3% (inactive) |
| O=S(=O)(Nc1ccc(O)c(-c2c(O)ccc3ccccc23)c1)c1cc(Cl)ccc1Cl | 4.2% (inactive) |
| Cc1cc(NC(=O)c2ccc(-c3cccc([N+](=O)[O-])c3)o2)ccc1NC(=O)c1ccco1 | 14.7% (inactive) |
| COc1cc(/C=C2/SC(=S)N(C)C2=O)ccc1OC(=O)c1cccs1 | 2.6% (inactive) |
| CCOc1ccccc1NC(=O)c1ccc(CN2CCOCC2)cc1 | 6.1% (inactive) |
| Oc1ccc(Br)cc1CN1CCN(Cc2ccccn2)CC1 | -7.5% (inactive) |
| O=[N+]([O-])c1ccc2c(c1)S(=O)(=O)N=C2Nc1cccnc1 | -7.4% (inactive) |
| COC(=O)C1=C(C)NC2=C(C(=O)c3ccccc32)C1c1ccc(OCc2ccc(F)cc2)c(OC)c1 (centres undefined) | -0.7% (inactive) |
| Cc1nnc(Nc2ccc3c(c2)nc(C)n3Cc2ccccc2)c2ccccc12 | 2.2% (inactive) |
| COc1cc(/C=C2/C(=O)NC(=O)N(c3ccc(C)cc3)C2=O)ccc1OCCOc1ccc([N+](=O)[O-])cc1 | 20.3% (inactive) |
| CCCCCCN1C(=O)C(O)=C(C(C)=O)C1c1ccc(Br)cc1 (centres undefined) | -0.7% (inactive) |
| O=C(/C=C/c1cc(Br)cs1)Nc1cccc(C(F)(F)F)c1 | 14.4% (inactive) |
| Cc1ccc(N2NC(=O)/C(=C/c3ccc4c(c3)OCO4)C2=O)cc1Cl | 5.8% (inactive) |
| O=C(O)COc1ccc2c(=O)c(Oc3ccccc3Br)coc2c1 | 4.5% (inactive) |
| COC(=O)c1ccccc1NC(=O)c1ccc(Cl)cc1 | -2.8% (inactive) |
| CCOc1ccccc1NC(=O)CN(c1ccc(OC)cc1)S(=O)(=O)c1ccc(C)cc1 | 13.8% (inactive) |
| COc1ccc(N2C(=O)C3C4C=CC(C4=C(C)C)C3C2=O)c([N+](=O)[O-])c1 (centres undefined) | 15.2% (inactive) |
| O=C(NCCCc1ccccc1)C1(c2ccccc2)CCCC1 | 27% (inactive) |

| Compound | inhibition |
| --- | --- |
| CCOC(=O)c1c(-c2ccc(C)cc2C)csc1NC(=S)NC(=O)c1ccccc1 | 3.9% (inactive) |
| COc1cccc(C=C2C(=O)NC(=O)NC2=O)c1O | 15.5% (inactive) |
| O=C1CS/C(=N/N=C\c2ccc([N+](=O)[O-])cc2)N1c1ccc(O)cc1 | 9.1% (inactive) |
| COc1ccc(-c2nc3sc(-c4ccc(OC)cc4)nc3s2)cc1 | 6% (inactive) |
| COC(=O)C1=C(C)NC2=C(C(=O)CC(c3ccc(OC)c(OC)c3)C2)C1c1ccc(OC)c(OC)c1 (centres undefined) | 7.3% (inactive) |
| COc1ccc(CNS(=O)(=O)c2ccc(Cl)cc2)cc1 | -5% (inactive) |
| O=C(NC(=S)Nc1ccc(-c2nc3cc(Cl)ccc3o2)cc1)c1ccco1 | 124% (active) |
| CC(=O)n1nc(C)c2c(-c3ccccc3)c3cc(Br)ccc3nc21 | 0.3% (inactive) |
| N/C(=N/OC(=O)c1ccccc1F)c1ccc(Br)cc1 | -3.4% (inactive) |
| Cc1ccc(NC2=CC(=O)C=CC2=O)c(C)c1 | -2.9% (inactive) |
| Cc1ccccc1NC(=O)C(=O)NCc1ccco1 | 10.2% (inactive) |
| CCC(=O)N1CCN(c2ccc(C(=O)c3ccccc3)cc2F)CC1 | -2.8% (inactive) |
| CC(C)(C)c1ccc(C2C(C(=O)c3ccco3)=C(O)C(=O)N2c2ncc(S(=O)(=O)c3ccc([N+](=O)[O-])cc3)s2)cc1 (centres undefined) | 9.7% (inactive) |
| COc1ccc(/C=c2\sc3n(c2=O)C(c2ccc(OC)cc2)C(C(=O)OC(C)C)=C(C)N=3)cc1 (centres undefined) | -0.7% (inactive) |
| O=C(Nc1nccs1)c1ccc(NC(=O)C2CCCCC2)cc1 | 12.5% (inactive) |
| Cc1ccc(S(=O)(=O)c2ccc(Sc3ccc(Cl)cc3)cc2)cc1 | 15.4% (inactive) |
| CC(C)Nc1nc(-c2ccc(Cl)cc2)nc2ccccc12 | 19.8% (inactive) |
| Cc1ccc(/C=C/C(=O)Nc2ccc(Br)cc2)o1 | 42.5% (active) |
| CCOc1ccc(/C=C2/Sc3ccccc3C2=O)cc1OCC | 6.1% (inactive) |
| FC(F)(F)c1ccc(/C=N\N2CCN(Cc3cccc4ccccc34)CC2)cc1 | 3.6% (inactive) |

| Compound | inhibition |
| --- | --- |
| CCCOC(=O)Cc1c(O)c2ccccc2[nH]c1=O | -1.3% (inactive) |
| Cc1ccc(NC(=O)c2ccc3c(c2)OCCO3)c([N+](=O)[O-])c1 | 20.8% (inactive) |
| O=C(NNC(=O)c1ccc(-c2ccccc2)cc1)Nc1ccccc1 | 6.7% (inactive) |
| Cc1ccc(C(=O)Nc2ccc(C(C)C)cc2)cc1C | 3.2% (inactive) |
| O=C(Nc1ccc(Oc2ccccc2)cc1)c1ccco1 | 12% (inactive) |
| O=C(Nc1ccncc1)c1cc2ccccc2o1 | 11.4% (inactive) |
| CCN1C(=O)C(=Cc2ccc(O)cc2)C(=O)NC1=S | 65.4% (active) |
| C=CCN1C(=O)/C(=C\c2cc(Cl)c(O)c(Cl)c2)SC1=S | 21.3% (inactive) |
| CC(=O)Nc1ccc(NC(=S)NC(=O)/C=C/c2ccccc2)cc1 | -21.9% (inactive) |
| CCOc1ccc(NC(=O)CC2S/C(=N/N=C3/CCCc4ccccc43)NC2=O)cc1 (centres undefined) | 16.3% (inactive) |
| CCN1C(=O)/C(=C\c2cn(CCOc3ccccc3)c3ccccc23)SC1=S | 11.7% (inactive) |
| CS(=O)(=O)N1CCN(C(=O)Cc2ccccc2)CC1 | 7.7% (inactive) |
| CCOc1ccc(C2=C/C(=C/c3ccc(OC)c(OC)c3)C(=O)O2)cc1 | -0.3% (inactive) |
| CCOC(=O)c1c(CN(CCO)CCO)n(C)c2c1cc(OC(C)=O)c1c2c(-c2ccccc2)nn1-c1ccccc1 | -6.5% (inactive) |
| Cc1ccc(S(=O)(=O)Nc2cc(-c3ccc(F)cc3)[nH]n2)cc1 | -6.5% (inactive) |
| O=C(NCCc1c[nH]c2ccccc12)c1cccs1 | 8.2% (inactive) |
| CCN(CC)c1ccc(C=C2C(=O)N(C)C(=O)N(C)C2=O)c(O)c1 | 120% (active) |
| COc1ccc2c(Cl)c(C(=O)NCc3ccc4c(c3)OCO4)sc2c1 | 17% (inactive) |
| CCOC(=O)C1=C(C)N=c2s/c(=C\c3ccc(C)o3)c(=O)n2C1c1cccc(OC)c1 (centres undefined) | 20.2% (inactive) |

From PubChem BioAssay AID687043 (Milwaukee Institute for Drug Discovery, 2013)
